Data reported in PubChem BioAssay (NCI).
The panel holds about 79,000 compounds, 15% with a hit somewhere; the sample as a whole holds those more often. Values without a mark were called inactive. Calls of active or inactive are those of the source. Cut-off read from the data, not from the text of the source: active = growth inhibition above about 70%; inactive = the rest.

Columns and labels:
[1] = NCI Yeast Anticancer Drug Screen. Data for the rad50 strain (AID 155);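 note: 0% = growth of vehicle-only cultures of the same strain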; conditions: S. cerevisiae rad50 strain growth inhibition; at 50.0 µM; active compounds read high
Procedure, shortened: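 Yeast carrying a defined DNA repair defect were exposed to test compounds, and growth was compared with vehicle-treated controls to give percent inhibition.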

[2] = NCI Yeast Anticancer Drug Screen. Data for the mec2-1 strain (AID 157); conditions: S. cerevisiae mec2-1 strain, at 50.0 µM, active compounds read high
Procedure, shortened: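 Cells of the genetically defined mec2-1 yeast strain are incubated with test compound. Inhibition of growth is calculated against vehicle-treated controls.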

[3] = NCI Yeast Anticancer Drug Screen. Data for the sgs1 mgt1 strain (AID 161);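 note: 0% = growth of cultures given vehicle only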; conditions: S. cerevisiae sgs1 mgt1 strain, at 50.0 µM, active compounds read high
Procedure, shortened: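 Read-out: growth inhibition vs vehicle controls. Cells: mutant yeast strain deficient in DNA damage repair.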

[4] = NCI Yeast Anticancer Drug Screen. Data for the cln2 rad14 strain (AID 165);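 note: 0% = growth equal to vehicle treated cultures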; conditions: S. cerevisiae cln2 rad14 strain, at 50.0 µM, active compounds read high
Procedure, shortened: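 The screen exposed genetically defined yeast (cln2 rad14) to test compounds and scored growth inhibition relative to vehicle-treated controls.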

[5] = NCI Yeast Anticancer Drug Screen. Data for the bub3 strain (AID 167); conditions: S. cerevisiae bub3 mutant strain, at 50.0 µM, active compounds read high
Procedure, shortened: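 Compounds were applied to a genetically altered yeast strain carrying a cell-cycle control defect. Growth inhibition was scored against vehicle-treated controls.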

[6] = NCI Yeast Anticancer Drug Screen. Data for the mlh1 rad18 strain (AID 175); conditions: S. cerevisiae mlh1 rad18 strain growth inhibition; at 50.0 µM; active compounds read high
Procedure, shortened: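 Compound-treated yeast growth, normalised to vehicle controls. Strain bears defined DNA repair mutations.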

Compound | growth inhibition [1] | growth inhibition [2] | growth inhibition [3] | growth inhibition [4] | growth inhibition [5] | growth inhibition [6]
O=C(N/N=C/c1ccc(Cl)cc1Cl)c1ccccc1 | -13.8% | -1.65% | -2.95% | -5.1% | -8.65% | -3.9%
O=C(N/N=C/c1ccccn1)c1ccccc1 | -1.2% | 23.6% | 10.7% | 19.1% | 13.3% | 3.55%
C=C(C)C1Cc2cc(C(C)=O)ccc2O1 (stereo unspecified) | 12.7% | -11.7% | 9.55% | 5.8% | -4% | -59.2%
O=C1OC2(c3ccc(O)cc3Oc3cc(O)ccc32)c2ccccc21 | 6.6% | 0.55% | 10.2% | 26.7% | -0.05% | -1.2%
COC(=O)c1cc(C)n(C)c(=O)c1CNS(=O)(=O)c1ccc(C)cc1 | -1.25% | 6.45% | 0.85% | -6% | -2.8% | -12.3%
Cc1c(Cl)cccc1NC(=O)Oc1ccc(F)cc1Cl | -1.4% | -3.1% | -2.3% | 7.35% | 17.6% | -4.55%
O=C1OC2=C(CCCCC2)C(N2CCCCC2)C12SCCCS2 (stereo unspecified) | -7.9% | -6.2% | -5.2% | -17.3% | -3.25% | -14.9%
S=C(Cl)Sc1ccc(-c2ccc(SC(=S)Cl)cc2)cc1 | 2.7% | -2.5% | -10.4% | -5.6% | 6.1% | -7.9%
C[C@@H]1CC[C@]2(C(=O)O)CC[C@]3(C)C(=CC[C@@H]4[C@@]5(C)CC[C@H](O)C(C)(C)[C@@H]5CC[C@]43C)[C@@H]2[C@]1(C)O | 27.1% | 38.5% | 2.75% | 13.5% | 26.4% | -65%
C=C(CC(=O)OC)C(=O)OC | 12.3% | -2.9% | 8.45% | 7.8% | 4.15% | 9.45%
COC1OC(CO)C(OC(C)=O)C(OC(C)=O)C1OC(C)=O (stereo unspecified) | -2.05% | 16.5% | 2.9% | -14.5% | 12.6% | 1.8%
COc1ccc(NC(=O)CCc2cc(C(C)(C)C)n[nH]2)cc1 | -22.1% | -15.8% | -3.8% | 12.6% | -16.7% | -8.5%
COc1ccccc1C1CC(c2ccccc2)=Nc2ccccc2S1 (stereo unspecified) | -3.95% | -45.2% | 1.25% | 5.95% | -30.8% | -1.05%
CC(=O)Oc1cc(C(F)(F)F)ccc1C(=O)OC1(C)OC(=O)c2ccc(C(F)(F)F)cc2O1 (stereo unspecified) | -34.1% | -12.9% | -21.4% | -2.85% | -13.9% | -16.9%
Nc1ccc(C(=O)O)cc1O | 13.7% | 14.2% | 13.9% | 20.4% | 9.65% | -7%
Nc1cnc2c(c1)c(=O)nc1n2CCS1 | -0.45% | 9.65% | 6.6% | 5.3% | 0.5% | -27.1%
NS(=O)(=O)c1ccc(Nc2c3ccccc3nc3cc(Cl)ccc23)cc1 | 25.6% | -17.8% | 6.9% | 3.3% | -8.5% | -13.3%
CNC(=O)N(CC1CCCCC1)c1nc2c(=O)n(C)c(=O)[nH]c2s1 | -4.75% | -5.9% | -1% | -22.7% | -4.25% | -3.6%
Cc1ccc(C(=O)OC2C3(C)CCC(C3)C2(C)C)cc1 (stereo unspecified) | 15.9% | 18.3% | 14.3% | -37.2% | 10.2% | -0.15%
CN(C)c1nc(-c2ccccc2)c(Cc2ccccc2)c(=O)o1 | -1.9% | -4.15% | 20.5% | -4.25% | 7.25% | 7.8%
Cc1ccc(C)c(NC(=O)c2ccc([N+](=O)[O-])cc2)c1 | -4.55% | 17.4% | 10% | -11.8% | 16.4% | 23.6%

Compound | growth inhibition [1] | growth inhibition [2] | growth inhibition [3] | growth inhibition [4] | growth inhibition [5] | growth inhibition [6]
O=C(CN1C(=O)c2ccccc2C1=O)Oc1ccccc1 | 1.8% | -7.4% | 1.1% | -9.05% | 16.4% | -5.45%
N#CCCC1C(=O)CCCC1=O | 0.2% | 9.2% | -0.85% | -13.6% | 6.9% | 12.9%
O=C(CCCCl)c1ccc(O)cc1 | -29.4% | -36% | 2.75% | 11.8% | -17.6% | 0.1%
COc1cccc(N(CCO)C2CCCCC2)c1 | 12.8% | 4.2% | 18.2% | 15.7% | 10.9% | 2%
CC(NS(=O)(=O)c1ccccc1)C(N)=O (stereo unspecified) | 2.75% | 2.1% | 3.55% | -11.2% | 6.95% | -2.4%
COc1cc2c(cc1OC)C1CCN3CCCC3N1CC2 (stereo unspecified) | -7.8% | 7.6% | 0.1% | -14.9% | 2.2% | 3.3%
CC(=O)OCC1OC(n2cnc3c(N)ncnc32)C(Nc2ccc([N+](=O)[O-])cc2[N+](=O)[O-])C(OC(C)=O)C1OC(C)=O (stereo unspecified) | 23.2% | 4.4% | 5.8% | 17.9% | 3.45% | 21.8%
COc1ccc(NC(=S)NN)cc1 | 2.95% | -7.75% | 18.9% | -6% | 13.9% | 6.2%
COc1ccc(CCNC(=O)C(Sc2ccccn2)c2ccccc2)cc1OC (stereo unspecified) | 20.6% | -29.4% | 5.35% | 23.1% | 30.6% | 27.8%
O=c1[nH]c(Nc2nc3ccccc3[nH]2)nc(O)c1-c1ccccc1 | -2.85% | -14% | -23.2% | -6.7% | -6.05% | -28.6%
CCCCCCC1(C=O)NC(=O)NC1=O (stereo unspecified) | 4.2% | -12% | -11.2% | -14.1% | -4.6% | -1.35%
c1ccc(N=C2SC(c3ccccc3)CN2C23CC4CC(CC(C4)C2)C3)cc1 (stereo unspecified) | -18.4% | -6.5% | -38% | -64.5% | -1.2% | -9.8%
CCCCCCCCC(=O)OCC(=O)N(C)C | 15.6% | 8.8% | 6.35% | 13.3% | 2.9% | 9.4%
O=C1COc2ccccc2OCCOCCOc2ccccc2OC1 | 11.2% | -2.9% | -2.7% | -12.2% | 2.3% | -14.9%
CCc1c(C)nc2cc(-c3cc(C)n4c(=O)c(CC)c(C)nc4c3)cc(C)n2c1=O | 1.6% | 9.95% | -12.7% | 1.2% | 3.2% | 3.95%
CN(C)c1ccc(N=Nc2cccc3ccoc23)cc1 | 11.6% | -23.6% | 9.9% | -28.3% | 14.9% | 14%
CCC(C)NC(=O)c1ccccc1 (stereo unspecified) | 16.8% | 17.7% | 7.8% | -34.5% | 1.75% | 15.3%
CCCCCCCCCCCCCCCCCCOC(=O)c1cccnc1 | 23.1% | 10.3% | 15.8% | 20.7% | 23.8% | 27.3%
O=C1CCCC1C(=O)c1ccccc1.O=C1CCCC1C(=O)c1ccccc1.[Cu] (stereo unspecified) | 70.9% (active) | 22.1% | 88.5% (active) | 23.7% | -2% | 52.9%
CC(=O)Oc1cc2c(c3ccc4ccccc4c13)CCc1ccccc1-2 | 11.8% | -11.7% | 10.1% | 10.2% | 0.1% | 4.9%
